Among the data in PubChem BioAssay AID652115 (Broad Institute, 2013) are inhibition values, retold here.

As usually defined, the inhibition is the change of the read-out against control, counted positive when it falls.

Several values for one entry are separate records, joined by “and”; a condition that tells them apart may be missing. Equal entries are not always repeated. Hit rate of the full screen: of about 330,000 compounds, about 3,800 (1.2%) were called active. Cut-off read from the data, not from the text of the source: active = inhibition above about 15%; inconclusive = no clear call, values can overlap the other calls; inactive = below that. Shown is part of a subset that was picked to be rich in actives. A structure can be active in one record and inactive in another.

The target of the experiment is NAD-dependent protein deacylase sirtuin-5, mitochondrial (Homo sapiens) (UniProt Q9NXA8). Description: SIRT5 desuccinylase inhibitors, primary screen, biochemical, fluorescence imaging, single point, set 5 (AID 652115). The following applies: Purified SirT5, succinyl-peptide AMC, trypsin-coupled fluorescence; at 15 µM; stronger effect = higher value.
Sequence of NAD-dependent protein deacylase sirtuin-5, mitochondrial (Homo sapiens) (Q9NXA8 whole entry, looked up): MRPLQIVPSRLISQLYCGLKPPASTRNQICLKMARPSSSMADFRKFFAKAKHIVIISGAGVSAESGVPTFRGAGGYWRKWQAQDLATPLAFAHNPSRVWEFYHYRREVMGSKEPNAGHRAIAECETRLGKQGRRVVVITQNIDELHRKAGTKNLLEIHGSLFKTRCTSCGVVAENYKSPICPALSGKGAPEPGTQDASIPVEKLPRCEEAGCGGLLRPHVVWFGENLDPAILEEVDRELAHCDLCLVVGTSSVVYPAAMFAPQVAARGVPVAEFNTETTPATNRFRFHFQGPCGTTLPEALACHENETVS
Consider `CCN(CC(=O)NC1CCS(=O)(=O)C1)S(=O)(=O)c1ccccc1` (centres undefined), for which the inhibition is 20.8% (active).

`N#Cc1ccc(-c2ccc(C3[C@@H]4CN(S(=O)(=O)c5ccccc5F)C[C@H]3N4)cc2)cc1` (some centres undefined): the inhibition was -1.48% (inactive) and -0.825% (inactive).

`C[C@@H]1CN([C@H](C)CO)S(=O)(=O)c2ccc(C#C[C@@H](C)O)cc2O[C@@H]1CN(C)Cc1ccc(-c2ccccc2)cc1`: the inhibition was 27% (active) and 4.33% (inactive) and -0.184% (inactive).

`O=C(Cc1ccc([N+](=O)[O-])cc1)NCCS(=O)(=O)N1CCN(c2ccccc2)CC1`: the inhibition was -5.2% (inactive).

For `CCOC(=O)c1c(-c2ccccc2)oc2ccc(OCC(=O)NN)cc12`, the inhibition is 6.17% (inactive).

As for `C[C@H](CO)N1C[C@H](C)[C@@H](CN(C)C(=O)c2ccncc2)Oc2cc(/C=C/c3ccccc3)ccc2S1(=O)=O`, the inhibition was 0.659% (inactive).

With `O=C(C[C@@H]1C=C[C@@H](NC(=O)C2CC2)[C@H](CO)O1)NCCCN1CCOCC1`, the inhibition was 4.53% (inactive).

As to `O=[N+]([O-])c1ccc2oc(-c3cccc(O)c3)nc2c1`, the inhibition was 18.3% (active).

As for `COc1ccc(S(=O)(=O)N(C)C[C@@H]2OCCCC[C@@H](C)Oc3ccc(NS(=O)(=O)c4ccccc4)cc3C(=O)N([C@@H](C)CO)C[C@H]2C)cc1`, the inhibition is 4.81% (inactive).

Turning to `COCC(=O)N1CC(=O)N2[C@H](CO)[C@@H](c3ccc(C#CC4CCCC4)cc3)[C@H]2C1`, the inhibition is 0.692% (inactive).

With `NC1=C([N+](=O)[O-])C(c2ccccc2)C2=C(CCCC2=O)O1` (centres undefined), the inhibition is 15.7% (active).

For the compound `O=c1ccc2c(-c3ccccc3S(=O)(=O)O)c3ccc(O)c(O)c3oc-2c1O`, the inhibition was 15.8% (active).

For the compound `C[C@H](CO)N1C[C@H](C)[C@H](CN(C)CC2CC2)Oc2cc(-c3ccc(F)cc3)ccc2S1(=O)=O`, the inhibition was -4.28% (inactive).

Turning to `C[C@@H]1CN([C@H](C)CO)C(=O)Cc2cc(NC(=O)Cc3cn(C)c4ccccc34)ccc2O[C@@H]1CN(C)S(=O)(=O)c1ccccc1`, the inhibition was 0.96% (inactive).

For the compound `CC1COc2ccccc2N1S(=O)(=O)c1ccccc1` (centres undefined), the inhibition was -1.33% (inactive).

In the case of `Cc1cccc(OC(=O)c2sc3ncn(C)c(=O)c3c2C)c1`, the inhibition was 6.38% (inactive).

Turning to `O=C(CN1CCOCC1)N1CCCCN2[C@@H](CO)[C@H](c3ccc(-c4ccccc4)cc3)[C@@H]2C1`, the inhibition is -2% (inactive).

In the case of `Cn1nnnc1SCC(=O)Nc1sccc1C(N)=O`, the inhibition was -1.15% (inactive).

`C[C@@H]1CCCCO[C@@H](CN(C)C(=O)Nc2ccc(C(F)(F)F)cc2)[C@H](C)CN([C@@H](C)CO)C(=O)c2cc(N(C)C)ccc2O1`: the inhibition was 2.03% (inactive).

As for `C[C@@H]1CN([C@@H](C)CO)C(=O)c2cc(C#C[C@@H](C)O)cnc2O[C@H]1CN(C)CC1CCOCC1`, the inhibition is -2.03% (inactive).

In the case of `CN(C)C(=O)c1cccc(-c2ccc3n(c2=O)C[C@H]2N[C@@H]3[C@@H](C(=O)NC3CCC3)[C@@H]2CO)c1`, the inhibition was -48.3% (inactive).

On to `Cc1cccc(-c2ccc(C3[C@@H]4CN(C(=O)Nc5ccc(C(F)(F)F)cc5)C[C@H]3N4)cc2)c1` (some centres undefined), for which the inhibition was 7.01% (inactive) and 16.1% (active).

As for `C=CCC[C@@H](Cc1ccc(F)cc1)C(=O)OC[C@@H](C)NC(=O)[C@H](CC=C)CC(=O)N(CCO)Cc1ccccc1`, the inhibition is -0.88% (inactive).

Turning to `C[C@@H]1CCCCO[C@H](CN(C)Cc2ccc(C(F)(F)F)cc2)[C@@H](C)CN([C@@H](C)CO)C(=O)c2cc(NC(=O)c3ccncc3)ccc2O1`, the inhibition was 15.9% (active).

For `O=C(C[C@@H]1CC[C@@H]2[C@H](COC[C@H](O)CN2Cc2cccc(F)c2)O1)NCc1ccncc1`, the inhibition is -0.883% (inactive).

With `COCC(=O)Nc1ccc2c(c1)OC[C@@H](C)N(Cc1ccccn1)C[C@H](C)[C@@H](OC)CN(C)C2=O`, the inhibition is -1.91% (inactive).

As for `C[C@@H]1CN([C@@H](C)CO)C(=O)Cc2cc(NC(=O)CCCN(C)C)ccc2O[C@@H]1CN(C)Cc1ccc(-c2ccccc2)cc1`, the inhibition was -0.666% (inactive).

In the case of `O=C(COC(=O)c1ccc(Br)o1)NC12CC3CC(CC(C3)C1)C2`, the inhibition was 15.6% (active).

As to `C[C@@H]1CN([C@H](C)CO)S(=O)(=O)c2ccc(/C=C/c3ccccc3)cc2O[C@@H]1CN(C)C(=O)Nc1ccc(F)cc1`, the inhibition was 0.2% (inactive).

As for `C[C@@H]1CN([C@H](C)CO)S(=O)(=O)c2ccc(-c3cncnc3)cc2O[C@H]1CN(C)C(=O)Cc1ccccc1`, the inhibition was 1.64% (inactive).

As for `COCCCNC(=S)NNC(=O)C(O)(c1ccccc1)c1ccccc1`, the inhibition was -5.23% (inactive).

As to `C[C@@H]1CN([C@H](C)CO)S(=O)(=O)c2ccc(C#CCC3CCCC3)cc2O[C@H]1CN(C)C(=O)CC1CC1`, the inhibition is 9.26% (inactive).

Take `O=C(c1ccc(F)cc1)N1CC(=O)N2[C@@H](CO)[C@H](c3ccc(C4=CCCC4)cc3)[C@@H]2C1`: the inhibition is -4.25% (inactive).

In the case of `O=C(C[C@H]1CC[C@H]2[C@@H](COC[C@@H](O)CN2Cc2cccc(C(F)(F)F)c2)O1)NCc1ccncc1`, the inhibition was 2.67% (inactive).

With `C[C@H](CO)N1C[C@H](C)[C@H](CN(C)C(=O)c2cccnc2)Oc2ncc(C3=CCCC3)cc2C1=O`, the inhibition is -8.88% (inactive).

`O=C(N[C@@H]1CC[C@@H](CC(=O)N2CCc3ccccc3C2)O[C@H]1CO)C1CC1`: the inhibition is 3.34% (inactive).

Take `CN(C)CC(=O)Nc1ccc2c(c1)[C@H]1C[C@H](CC(=O)NCc3ccccc3)O[C@@H](CO)[C@H]1O2`: the inhibition is -5.86% (inactive).

With `CC(C)CC#Cc1cnc2c(c1)C(=O)N([C@@H](C)CO)C[C@@H](C)[C@@H](CN(C)S(=O)(=O)c1cccs1)O2`, the inhibition is 3.74% (inactive).

Take `CCN(c1ccccc1)S(=O)(=O)c1ccc(OCC(=O)N2CCCC2)cc1`: the inhibition is -0.147% (inactive).

As to `COC(=O)C(CC#Cc1ccc2c(c1)[C@]1(C(=O)N2)[C@H](c2ccc(O)cc2)N2[C@H](c3ccccc3)[C@H](c3ccccc3)OC(=O)[C@H]2[C@@H]1C(=O)NC[C@H](O)c1ccccc1)C(=O)OC`, the inhibition is 5.09% (inactive).

As for `CCS(=O)(=O)N1CC(=O)N2[C@H](CO)[C@@H](c3ccc(C#CC4CCCC4)cc3)[C@@H]2C1`, the inhibition is -0.752% (inactive).
